Test in all cases: PBM binding z-score (relative to random genomic background probes); higher = stronger binding; sequences stand for … in GC…GCGATTGACAGCGTAGAATGAAGG
The subject of assay [1] is FXR:RXRa (NR concentration 270 nM, RXRa partner concentration 90 nM). The method, boiled down:
(§1)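 Custom Agilent 4×180K protein-binding microarrays carried double-stranded probes, each with a 34-nt variable region. These regions held direct-repeat seeds, single-nucleotide variants, half-site ablations and random human genomic background sequences. Ligand-free nuclear receptor dimers were incubated on the arrays for 1 h, antibodies against each partner (one per run) detected binding, and scanned fluorescence was regression-normalized. Binding z-scores take the random background probes as reference.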

In assay [2] the test system is LXRa:RXRa (NR concentration 270 nM, RXRa partner concentration 90 nM). The method, boiled down:
as §1

The test system of assay [3] is LXRa homodimer (NR concentration 270 nM). In outline: as §1
In assay [4] the test system is LXRb:RXRa (NR concentration 270 nM, RXRa partner concentration 90 nM). In outline: as §1
Assay [5] has as its system LXRb homodimer (NR concentration 270 nM). The method, boiled down:
as §1

Assay [6] has as its system PPARa:RXRa (NR concentration 270 nM, RXRa partner concentration 90 nM). In outline: as §1
In assay [7] the test system is PPARg:RXRa (NR concentration 180 nM, RXRa partner concentration 90 nM). The method, boiled down:
as §1

Assay [8] has as its system PPARg:RXRa 270nM:90nM, anti-RXR (NR concentration 270 nM, RXRa partner concentration 90 nM). The method, boiled down: as §1
The test system of assay [9] is PPARg:RXRa 30nM:10nM, anti-RXR (NR concentration 30 nM, RXRa partner concentration 10 nM). In outline: as §1
Assay [10] deals with PPARg:RXRa 90nM:30nM, anti-RXR (NR concentration 90 nM, RXRa partner concentration 30 nM). The method, boiled down: as §1
The test system of assay [11] is PPARg:RXRa DBDmut IVT, anti-RXR (DBD mutation: RXRa K156A/R161A, NR concentration 270 nM, RXRa partner concentration 90 nM). In outline: as §1
Assay [12] has as its system PPARg:RXRa IVT, anti-PPARg (NR concentration 270 nM, RXRa partner concentration 90 nM). The method, boiled down:
as §1

The test system of assay [13] is PPARg DBDmut:RXRa IVT, anti-PPARg (DBD mutation: PPARg1 K132A/R137A, NR concentration 270 nM, RXRa partner concentration 90 nM). The method, boiled down:
as §1

The test system of assay [14] is PPARg DBDmut IVT, anti-PPARg (DBD mutation: PPARg1 K132A/R137A, NR concentration 270 nM). The method, boiled down: as §1
For assay [15], the system named is PPARg homodimer (NR concentration 180 nM). The method, boiled down: as §1
Assay [16] concerns PXR:RXRa (NR concentration 270 nM, RXRa partner concentration 90 nM). The method, boiled down:
as §1

The test system of assay [17] is PXR homodimer (NR concentration 270 nM). The method, boiled down: as §1
For assay [18], the system named is RARa:RXR (NR concentration 270 nM, RXRa partner concentration 90 nM). In outline: as §1
Assay [19] concerns RARa homodimer (NR concentration 270 nM). In outline: as §1
In assay [20] the test system is RARb:RXRa (NR concentration 270 nM, RXRa partner concentration 90 nM). In outline: as §1

As to AGAATGCGGTTATACGTAGATCAGGGAAGAAAGT, the PBM binding z-score in assay [1] was -0.295; in assay [2], 0.056; in assay [3] it was -0.263; in assay [4], -0.408; in [5], -0.59; in assay [6], -0.235. Besides, the PBM binding z-score in assay [7] is 0.152; in assay [8] it was -0.304; in [9], -0.0964; in [10], -0.139; in [11], -0.0715; in assay [12], -0.172. In addition, the PBM binding z-score was -0.724 in assay [13]; -0.259 in assay [14]; -0.759 in assay [15]; -0.417 in assay [16]; -0.318 in [17]; -0.261 in assay [18]. The PBM binding z-score is -0.54 in [19] and -0.164 in assay [20].
CGTCGAAGGTCAGAGAGGTCAGTGAATGCCGAGT: the PBM binding z-score came to 6.25 in assay [1]; 5.11 in [2]; 3.28 in [3]; 4.34 in assay [4]; 0.365 in assay [5]; 4.79 in [6]. Besides, the PBM binding z-score was found to be 3.57 in assay [7]; 4.39 in assay [8]; 1.28 in [9]; 3.06 in assay [10]; 2.6 in assay [11]; 3.03 in assay [12]. For the same sequence, the PBM binding z-score in assay [13] was -0.434; in assay [14], -0.601; in [15] it was 6.33; in assay [16] it was 6.06; in assay [17], 11.6; in [18], 5.68. The PBM binding z-score in assay [19] was determined as 3.9; in [20], 5.05.
Take TCATATAGCTAAAGGTGAAAGTCGAACGATATGA: the PBM binding z-score in assay [1] was 1.12; in assay [2], 1.09; in [3], -0.213; in assay [4], 1.26; in assay [5], -0.321; in assay [6], 2.67. Further, the PBM binding z-score in [7] amounted to 2.06; in [8], 3.08; in assay [9] it was 3.19; in assay [10], 3.31; in assay [11], 1.54; in [12] it was 1.41. Also, the PBM binding z-score in assay [13] was found to be 0.485; in assay [14], 1.01; in assay [15], 0.548; in assay [16], 0.662; in [17] it was 0.459; in assay [18] it was 1.51. Also, the PBM binding z-score was 0.712 in [19] and 1.62 in assay [20].
Take GCATATAGGTAATACAAGGTGCAAGTCCGATTGT: the PBM binding z-score in assay [1] was -0.133; in assay [2], -0.156; in assay [3], -0.264; in assay [4] it was -0.333; in assay [5], -0.455; in assay [6], 0.617. Further, the PBM binding z-score was 0.975 in [7]; 0.986 in [8]; 0.152 in [9]; 0.648 in assay [10]; 3.88 in assay [11]; 2.81 in assay [12]. Also, the PBM binding z-score in assay [13] is 0.731; in assay [14], 0.109; in assay [15] it was 0.579; in assay [16] it was -0.0713; in assay [17] it was 0.191; in [18], 0.538. Besides, the PBM binding z-score in assay [19] is 0.49; in assay [20], -0.282.
For the sequence CCTACTGGGCCATTCAGAGGTCATTGAACATATG, the PBM binding z-score in assay [1] came to 2.73; in [2] it was 4.42; in assay [3], 6.32; in assay [4], 4.04; in assay [5], 0.612; in assay [6] it was 4.06. The PBM binding z-score worked out at 2.51 in [7]; 3.47 in [8]; 1.18 in assay [9]; 2.51 in assay [10]; 4.56 in [11]; 4.39 in assay [12]. The PBM binding z-score was 0.0817 in assay [13]; -0.464 in assay [14]; 3.64 in assay [15]; 5.2 in assay [16]; 3.45 in [17]; 5.13 in assay [18]. Further, the values for the PBM binding z-score in assay [19] and in assay [20] were 1.15 and 3.23, respectively.
As to GCTAGCAGGCCATTTGGGTCAGTCAATGACGGGC, the PBM binding z-score was -0.0631 in assay [1]; -0.302 in assay [2]; -0.489 in [3]; -0.399 in [4]; -1.6 in assay [5]; 0.666 in [6]. The PBM binding z-score is 0.221 in assay [7]; -0.137 in assay [8]; -0.663 in [9]; -0.371 in assay [10]; 1.4 in assay [11]; 1.05 in [12]. The PBM binding z-score in assay [13] was -0.511; in assay [14], -1.16; in [15] it was -0.0651; in assay [16] it was -0.047; in assay [17], 0.065; in assay [18], 0.213. In addition, the PBM binding z-score in assay [19] is -1.59; in assay [20], 1.12.
As for CCTGCTAGGTCAATGGTCAGCCAAAGCAGCTCGC, the PBM binding z-score in assay [1] is 2.77; in [2] it was 2.02; in assay [3], 0.0245; in assay [4], 1.36; in assay [5], -0.223; in [6], 3.1. For the same sequence, the PBM binding z-score is 5.04 in assay [7]; 5.03 in assay [8]; 2.96 in assay [9]; 5.02 in [10]; 4.18 in assay [11]; 3.97 in [12]. For the same sequence, the PBM binding z-score was -0.884 in assay [13]; -0.321 in assay [14]; 1.16 in [15]; 0.76 in assay [16]; -0.543 in assay [17]; 1.52 in assay [18]. Moreover, the PBM binding z-score in assay [19] is -0.219; in assay [20], 3.77.

(Values after the supplement of paper PMC6555819.)
